Compound activity (PubChem)
Most compounds without a hit are left out; they make up all but 3.9% or so of the library.
D1 ag – Allosteric Agonists of the Human D1 Dopamine Receptor: qHTS; 360,000 tested, 1% active; activation, % at 2 µM; HEK293 T-REx D1 cells, calcium flux, agonist mode; D(1A) dopamine receptor (Homo sapiens), P21728; in the data active means activation above about 30%
Target sequence (P21728 whole entry, looked up): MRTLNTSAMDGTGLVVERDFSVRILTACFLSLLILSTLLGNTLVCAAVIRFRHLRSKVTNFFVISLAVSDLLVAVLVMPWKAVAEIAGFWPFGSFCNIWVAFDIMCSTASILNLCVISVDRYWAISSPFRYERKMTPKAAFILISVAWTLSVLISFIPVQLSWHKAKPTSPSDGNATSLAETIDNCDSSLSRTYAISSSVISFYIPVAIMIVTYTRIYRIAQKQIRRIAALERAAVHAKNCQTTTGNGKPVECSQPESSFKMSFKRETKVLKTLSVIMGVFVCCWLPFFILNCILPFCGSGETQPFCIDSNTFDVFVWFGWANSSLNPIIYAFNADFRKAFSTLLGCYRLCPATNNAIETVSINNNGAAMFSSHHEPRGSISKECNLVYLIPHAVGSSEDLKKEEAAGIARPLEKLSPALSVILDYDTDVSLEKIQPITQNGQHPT
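Inducible HEK293 T-REx D1 cells, force-coupled to calcium signalling, were plated at 4000 cells/well with tetracycline and held overnight at 30 C. After no-wash calcium dye loading, compound-evoked calcium rise over 180 s flagged agonists.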
USP2a block – qHTS Assay for Inhibitors of Ubiquitin-specific Protease USP2a Using CHOP2 as the Reporter; Ubiquitin carboxyl-terminal hydrolase 2 (Homo sapiens), O75604; USP2 core, Ub-CHOP2 coupled fluorogenic reporter, 485/531; Potency, µM (series often up to 38.3 µM), actives largely listed as inhibitors; 330,000 tested, 0.01% active
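Cell-free coupled assay: 10nM USP2 core preincubated 30min RT with compound in Tris-HCl pH 8.0/CaCl2/CHAPS buffer, then 25nM Ub-CHOP2 and 25nM reporter substrate; fluorescence (Ex 485/Em 531) read after 60min RT, normalized to NEM inhibition, concentration-response curves fitted.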
D1 antag – Antagonist of Human D 1 Dopamine Receptor: qHTS. D(1A) dopamine receptor (Homo sapiens), P21728. HEK293 TREx D1 cells, calcium flux, dopamine EC80; active compounds read low. activity change, negative = inhibition, % at 10 µM. 360,000 tested, 3.2% active; in the data active means activity change below about -30%
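Compound effects on dopamine-evoked calcium signalling were measured in tetracycline-induced HEK293 Trex D1 cells. Dopamine at EC80 followed a 180 s compound pre-read, and fluorescence was tracked kinetically for 180 s more.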
Eya2 inh – qHTS Assay for Inhibitors of the Phosphatase Activity of Eya2; recombinant Eya2, OMFP fluorescence dephosphorylation (OMFP is methylfluorescein phosphate); Potency, µM (top dose mostly 76.9 µM), hits mostly inhibitors; 330,000 tested, 0.006% active
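Eya2 (0.2 uM) preincubated 10 min at ambient with compound, then OMFP substrate added at 50 uM; 10 min reaction in 50 mM HEPES pH 7.5, 50 mM NaCl, 5 uM MgCl2, 0.05% BSA, 1 mM DTT. Fluorescence read at Ex 485/Em 525 nm.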
GALK inh – qHTS Assay for Inhibitors of Human Galactokinase (GALK); AID 1868, 2009; Potency, µM (series often up to 57.5 µM), hits mostly inhibitors; Purified GALK, Kinase-Glo residual ATP luminescence; P51570; 270,000 tested, 0.007% active
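Quantitative HTS: GALK 5 nM, ATP 35 uM, galactose 100 uM, 1 h room temperature, then luciferase-based ATP detection.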
D1 potentiator – Potentiators of Human D1 Dopamine Receptor: qHTS | D(1A) dopamine receptor (Homo sapiens), P21728 | HEK293 TREx D1 cells, calcium flux, dopamine EC20 potentiation | potentiation, % at 10 µM | 360,000 tested, 0.036% active | AID 504651, 2011; in the data active means potentiation above about 30%
Of the large screens only hits and unclear results are named; the others gave an inactive call; ! = not confirmed by another sample. Unless noted, the call rests on the fitted dose curve; in most records, active means well fitted inhibition curve with a large enough effect; inconclusive means small, poorly fitted or top-dose-only effect, or effect the other way; inactive means flat fitted curve, though single readings scatter.

CCOC(=O)CSc1nc2cc(OC)c(OC)cc2c2nc(-c3ccccc3)nn12	none (no result: USP2a block, Eya2 inh, GALK inh)
Cc1cn2c(=O)cc(COC(=O)c3ccc(NC(=O)C(C)Oc4ccccc4)cc3)nc2s1 (configuration not stated)	none (no result: USP2a block, Eya2 inh, GALK inh)
COC(=O)C1=C(C)N(Cc2ccccc2)C(=NCCc2ccccn2)N[C@H]1c1cccc(C(F)(F)F)c1	D1 ag 34.3 (no result: GALK inh)
O=[N+]([O-])/C=C\c1ccc(N2CCCC2)c(F)c1	D1 ag 127
COc1ccc(C)cc1NC(=O)CN1c2ccccc2S(=O)(=O)c2ccccc21	none (no result: USP2a block, Eya2 inh, GALK inh)
CC(Cc1cccs1)NC(=S)Nc1ccc(Cl)c(Cl)c1 (configuration not stated)	none
O=C(Nc1cccc(C(F)(F)F)c1)n1cc(-c2ccccn2)c(N2CCOCC2)n1	D1 antag -47
O=C(NCc1ccccc1Cl)c1ccc2oc(=O)n(Cc3ccccc3)c2c1	D1 antag -32.7 (no result: USP2a block, Eya2 inh, GALK inh)
CCOC(=O)c1cc(C#N)c(Oc2ccc(F)cc2)nc1-c1ccccc1	D1 antag -35
CS(=O)(=O)c1ncc(Cl)c(C(=O)N(Cc2ccc(Cl)cc2)Cc2ccco2)n1	D1 antag -63 (no result: USP2a block, Eya2 inh, GALK inh)
CCN(CC)c1ccc2cc(-c3nnc(Nc4ccc(C)cc4)s3)c(=O)oc2c1	D1 ag 421, D1 antag -60 (no result: USP2a block, Eya2 inh, GALK inh)
C(=N\n1cnnc1)/c1nc2ccccc2[nH]1	D1 antag -34.1
CCNC(=O)c1ccc(NS(=O)(=O)c2ccc3[nH]c(=O)[nH]c3c2)cc1	D1 antag -41
Cc1cccc(C)c1NC(=O)COC(=O)Cc1ccsc1	none (no result: GALK inh)
Cc1ccn2c(CN3CCOCC3)c(-c3ccccc3)nc2c1	D1 antag -32
Cc1ccccc1CCN1CCCC(CN(C)CC(C)(C)C)C1 (configuration not stated)	D1 antag -54
COc1ccc(NC(=O)CSc2nc(-c3ccc(C)cc3)cc(C(F)(F)F)c2C#N)cc1	D1 antag -41 (no result: GALK inh)
CC(C)c1ccc(CN(C)C(=O)c2ccc(S(=O)(=O)NCc3ccco3)cc2)cc1	D1 antag -30 (no result: GALK inh)
S=C(NCCc1ccc(Cl)cc1)NC1CCCC1	none
CCCc1nc2sc3ccccc3c(=O)c2c(=O)n1Cc1ccc(OC)cc1	none
Cc1cccc(N2C(=O)N3[C@H](c4ccc(Cl)cc4)[C@@H]4C(=O)N(C5CCCCC5)C(=O)[C@@H]4[C@]3(Cc3ccc(Cl)cc3)C2=O)c1	D1 antag -40 (no result: GALK inh)
Cc1ccc(NC(=O)Nc2ccc3snnc3c2)cc1C	none (no result: USP2a block, Eya2 inh, GALK inh)
COc1cccc(NC(=O)NCc2ccc3c(c2)CCN3C(=O)c2ccccc2)c1	none (no result: USP2a block, Eya2 inh, GALK inh)
COc1ccc(C(=O)Nc2ccc(N3CCN(C)CC3)cc2)cc1	none
N#Cc1ccc(OCC(=O)N2CCN(C(=O)c3ccco3)CC2)cc1	D1 antag -35 (no result: GALK inh)
Fc1ccccc1NC(=S)N(CCN1CCCCCC1)Cc1cccs1	D1 antag -32
CCc1ccc(S(=O)(=O)NCCc2csc(C)n2)s1	D1 antag -37, Eya2 inh inconclusive
COc1cc2ccnc(Cc3cccc(OC)c3OC)c2cc1OC	D1 antag -44
CCOc1ccc(OCCNCc2ccc(OC(C)C(=O)N(C)C)c(OCC)c2)cc1 (configuration not stated)	D1 ag 56
Cc1ccc2c(CC(=O)Nc3nnc(C(C)C)s3)coc2c1C	none (no result: USP2a block, Eya2 inh, GALK inh)
